# Records with an inconclusive call do not appear. Where a call stands in place of a potency, no number is given. Activity calls are given as the source filed them. Calls follow the shape of the full dose curve.
# Assay: Primary qHTS for inhibitors of MERS-S pseudo-typed particle cell entry (AID 1479149); also: nearly all actives have a fitted effect of over 60% in size
# Conditions: MERS-S pseudotyped particle entry, luciferase; series mostly up to 57.1 µM
# Potency is read from the fitted curve at half-maximal effect.
row,Structure (SMILES),Potency
1,CC(=O)Nc1c(I)c(NC(C)=O)c(I)c(C(=O)O)c1I,inactive
2,CC[N+](CC)(CC)CCOc1cccc(OCC[N+](CC)(CC)CC)c1OCC[N+](CC)(CC)CC,inactive
3,Cc1ccsc1/C=C/C1=NCCCN1C,inactive
4,Cc1cc(NS(=O)(=O)c2ccc(N)cc2)nc(C)n1,inactive
5,C[C@]12CCC(=O)C=C1CC[C@H]1[C@@H]3CC[C@](O)(C(=O)CO)[C@@]3(C)C[C@H](O)[C@@]12F,inactive
6,c1ccc2c(CC3=NCCN3)cccc2c1,inactive
7,CCCCOC(=O)c1ccc(O)cc1,inactive
8,CC(=O)OCC1=C(C(=O)O)N2C(=O)[C@@H](NC(=O)Cc3cccs3)[C@H]2SC1,inactive
9,COc1cc(C(=O)NC2CCCNC2)cc(OC)c1OC (stereo not drawn),inactive
10,CC(C)c1ccc2oc3nc(N)c(C(=O)O)cc3c(=O)c2c1,inactive
11,NC(=O)NC(=O)Cc1ccccc1,inactive
12,CC(=O)O[C@@H]1CC2C3CCc4cc(OC(=O)c5ccccc5)ccc4C3CCC2(C)[C@H]1OC(C)=O (stereo partly drawn),inactive
13,NC(=O)c1ccccc1O,inactive
14,CCCCCCCCCCCCCCCCCC(=O)O,inactive
15,Cc1cc(NS(=O)(=O)c2ccc(N)cc2)no1,inactive
16,CCCNC(C)C(=O)Nc1ccccc1C (stereo not drawn),inactive
17,CCOC(=O)NNc1ccc(N(CC)CC(C)O)nn1 (stereo not drawn),inactive
18,CN1C(=O)OC(C)(C)C1=O,inactive
19,CC1(C)O[C@@H]2C[C@H]3[C@@H]4C[C@H](F)C5=CC(=O)C=C[C@]5(C)[C@@]4(F)[C@@H](O)C[C@]3(C)[C@]2(C(=O)CO)O1,inactive

row,Structure (SMILES),Potency
1,O=C1c2ccccc2C(=O)c2c1ccc(O)c2O,inactive
2,Cc1ncc(CO)c(CO)c1O,inactive
3,Nc1nc(/C(=C/CC(=O)O)C(=O)N[C@@H]2C(=O)N3C(C(=O)O)=CCS[C@H]23)cs1,inactive
4,Cc1oc(=O)oc1CN1CCN(c2cc3c(cc2F)c(=O)c(C(=O)O)c2n3C(C)S2)CC1 (stereo not drawn),inactive
5,O=c1[nH]c(=O)n([C@H]2C[C@H](O)[C@@H](CO)O2)cc1I,inactive
6,O=C(O)c1cc(=O)[nH]c(=O)[nH]1,inactive
7,N#C[C@H]1C[C@H]2C[C@@H]2N1C(=O)[C@@H](N)C12CC3CC(CC(O)(C3)C1)C2,inactive
8,OCCOCCN1CCN(C2=Nc3ccccc3Sc3ccccc32)CC1,inactive
9,NS(=O)(=O)c1cc(C(=O)NN2C[C@H]3[C@H]4CCC(C4)[C@H]3C2)ccc1Cl,inactive
10,CCOC(=O)[C@H](CCc1ccccc1)N[C@H]1CCCN2CCC[C@@H](C(=O)O)N2C1=O,inactive
11,O=C(CCOCCOCCOCCOCCC(=O)Nc1c(I)cc(I)c(C(=O)O)c1I)Nc1c(I)cc(I)c(C(=O)O)c1I,inactive
12,C=CCc1ccc(O)c(OC)c1,inactive
13,CC(C)C(=O)c1c(C(C)C)nn2ccccc12,inactive
14,CCCC(O)C(CC)CO (stereo not drawn),inactive
15,CC(C)(O/N=C(\C(=O)N[C@@H]1C(=O)N2C(C(=O)[O-])=C(C[n+]3ccccc3)CS[C@H]12)c1csc(N)n1)C(=O)O,inactive
16,Cn1c(=O)c2[nH]c(Br)nc2n(C)c1=O,inactive
17,C=CC(N)CCC(=O)O (stereo not drawn),inactive
18,CCCCCCOc1ccccc1C(N)=O,20 µM (active)
19,CNC[C@H](O)[C@@H](O)[C@H](O)[C@H](O)CO,inactive

# Source: PubChem BioAssay (NCATS)
